According to PubChem BioAssay AID1159580 (chemical genetic matrix, 2015):
Several values for one entry are separate records, joined by “and”; a condition that tells them apart may be missing. Equal entries are not always repeated. In all, about 5,500 compounds went through this assay and about 2,000 (36%) were called active. About 18% were inconclusive and are not listed. Cut-off read from the data, not from the text of the source: active = normalized growth mostly below about 0.91 (no sharp cut-off); inconclusive = no clear call, values can overlap the other calls; inactive = mostly above about 0.92. The list shows a part of the results.

Test: chemical genetic growth profiling, strain panel (AID 1159580);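 note: tested at 20 µM; growth read once vehicle control cultures reached saturation at 30 °C; 1 = growth at the plate median or of vehicle wells; lower values mean less growth of the strain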
Conditions: growth OD

Measured: normalized growth

NC/C=C/C(=O)O
inactive: S. cerevisiae deletion strains, locus YJR043C, strain POL32, active compounds read low 1.04 | S. cerevisiae deletion strains, locus YJR075W, strain HOC1, active compounds read low 1.01 | S. cerevisiae deletion strains, locus YKL009W, strain mrt4, active compounds read low 1.03 | S. cerevisiae deletion strains, locus YKL068W, active compounds read low 1.01 | S. cerevisiae deletion strains, locus YKL085W, strain MDH1 (second series), active compounds read low 1.01 | S. cerevisiae deletion strains, locus YKL085W, strain MDH1, active compounds read low 1.01 | S. cerevisiae deletion strains, locus YKL160W, strain elf1, active compounds read low 0.981 | S. cerevisiae deletion strains, locus YKL190W, strain CNB1, active compounds read low 1.02 | S. cerevisiae deletion strains, locus YKR001C, strain vps1, active compounds read low 1.02 | S. cerevisiae deletion strains, locus YKR026C, strain gcn3, active compounds read low 0.987 | S. cerevisiae deletion strains, locus YKR091W, strain srl3, active compounds read low 1.01 | S. cerevisiae deletion strains, locus YLL001W, strain dnm1, active compounds read low 1 | S. cerevisiae deletion strains, locus YLL026W, active compounds read low 1 | S. cerevisiae deletion strains, locus YLL041C, strain sdh2, active compounds read low 1.01 | S. cerevisiae deletion strains, locus YLR027C, strain aat2, active compounds read low 1.01 | S. cerevisiae deletion strains, locus YLR039C, strain RIC1, active compounds read low 1.07 | S. cerevisiae deletion strains, locus YLR058C, strain SHM2, active compounds read low 1.02 | S. cerevisiae deletion strains, locus YLR102C, strain apc9, active compounds read low 1.01 | S. cerevisiae deletion strains, locus YLR221C, strain rsa3, active compounds read low 0.999 | S. cerevisiae deletion strains, locus YLR258W, strain gsy2, active compounds read low 1.02 | S. cerevisiae deletion strains, locus YLR262C, strain YPT6 (second series), active compounds read low 1.01 | S. cerevisiae deletion strains, locus YLR262C, strain YPT6, active compounds read low 1.03 | S. cerevisiae deletion strains, locus YLR268W, strain sec22, active compounds read low 0.98 | S. cerevisiae deletion strains, locus YLR320W, strain mms22, active compounds read low 1.01 | S. cerevisiae deletion strains, locus YLR330W, strain CHS5, active compounds read low 1.01 | S. cerevisiae deletion strains, locus YLR342W, strain FKS1 (second series), active compounds read low 1.11 | S. cerevisiae deletion strains, locus YLR342W, strain FKS1, active compounds read low 1.01 | S. cerevisiae deletion strains, locus YLR357W, strain rsc2, active compounds read low 1.1 | S. cerevisiae deletion strains, locus YLR370C, strain arc18, active compounds read low 1.01 | S. cerevisiae deletion strains, locus YLR371W, strain rom2, active compounds read low 1.02 | S. cerevisiae deletion strains, locus YLR384C, strain iki3, active compounds read low 1.02 | S. cerevisiae deletion strains, locus YLR418C, strain cdc73, active compounds read low 0.943 | S. cerevisiae deletion strains, locus YML016C, strain PPZ1, active compounds read low 1.01 | S. cerevisiae deletion strains, locus YML032C, strain rad52, active compounds read low 1.05 | S. cerevisiae deletion strains, locus YML120C, strain ndi1, active compounds read low 1.01 | S. cerevisiae deletion strains, locus YML124C, strain tub3, active compounds read low 1.01 | S. cerevisiae deletion strains, locus YMR058W, strain fet3, active compounds read low 1.01 | S. cerevisiae deletion strains, locus YMR078C, strain ctf18, active compounds read low 1.02 | S. cerevisiae deletion strains, locus YMR125W, strain sto1, active compounds read low 1.04 | S. cerevisiae deletion strains, locus YMR129W, active compounds read low 0.973 | S. cerevisiae deletion strains, locus YMR205C, strain PFK2, active compounds read low 1.02 | S. cerevisiae deletion strains, locus YMR223W, strain ubp8, active compounds read low 1.04 | S. cerevisiae deletion strains, locus YMR231W, strain pep5, active compounds read low 1.01 | S. cerevisiae deletion strains, locus YMR263W, strain SAP30, active compounds read low 1.01 | S. cerevisiae deletion strains, locus YMR307W, strain GAS1, active compounds read low 1.02 and 0.997 | S. cerevisiae deletion strains, locus YNL067W, strain RPL9B, active compounds read low 1.01 | S. cerevisiae deletion strains, locus YNL071W, strain lat1, active compounds read low 1.01 | S. cerevisiae deletion strains, locus YNL128W, strain TEP1, active compounds read low 0.988 | S. cerevisiae deletion strains, locus YNL153C, strain GIM3, active compounds read low 1.01 and 1.03 | S. cerevisiae deletion strains, locus YNL175C, strain NOP13, active compounds read low 1 | S. cerevisiae deletion strains, locus YNL197C, strain WHI3, active compounds read low 0.996 | S. cerevisiae deletion strains, locus YNL209W, strain ssb2, active compounds read low 1 | S. cerevisiae deletion strains, locus YNL224C, strain SQS1, active compounds read low 1 | S. cerevisiae deletion strains, locus YNL233W, strain BNI4, active compounds read low 1.02 | S. cerevisiae deletion strains, locus YNL248C, strain rpa49, active compounds read low 1.01 | S. cerevisiae deletion strains, locus YNL250W, strain rad50, active compounds read low 1 | S. cerevisiae deletion strains, locus YNL271C, strain bni1, active compounds read low 1.02 | S. cerevisiae deletion strains, locus YNL298W, strain CLA4, active compounds read low 1.01 | S. cerevisiae deletion strains, locus YNL307C, strain MCK1, active compounds read low 1.05 | S. cerevisiae deletion strains, locus YNL322C, strain KRE1 (second series), active compounds read low 1 | S. cerevisiae deletion strains, locus YNL322C, strain KRE1, active compounds read low 1.01 and 1.02 | S. cerevisiae deletion strains, locus YNR049C, strain mso1, active compounds read low 1.01 | S. cerevisiae deletion strains, locus YNR052C, strain pop2, active compounds read low 1.01 | S. cerevisiae deletion strains, locus YOL006C, strain TOP1, active compounds read low 1.04 | S. cerevisiae deletion strains, locus YOL012C, strain htz1 0.927 | S. cerevisiae deletion strains, locus YOL147C, strain pex11, active compounds read low 1.01 | S. cerevisiae deletion strains, locus YOR001W, strain rrp6, active compounds read low 0.99 | S. cerevisiae deletion strains, locus YOR061W, strain CKA2, active compounds read low 1.01 | S. cerevisiae deletion strains, locus YOR069W, strain VPS5, active compounds read low 1.02 | S. cerevisiae deletion strains, locus YOR070C, strain gyp1, active compounds read low 1 | S. cerevisiae deletion strains, locus YOR080W, strain dia2, active compounds read low 1 | S. cerevisiae deletion strains, locus YOR083W, strain WHI5 (second series), active compounds read low 1.02 | S. cerevisiae deletion strains, locus YOR083W, strain WHI5, active compounds read low 0.971 | S. cerevisiae deletion strains, locus YOR106W, strain vam3, active compounds read low 0.991 | S. cerevisiae deletion strains, locus YOR136W, strain idh2, active compounds read low 1.01 | S. cerevisiae deletion strains, locus YOR144C, strain elg1, active compounds read low 1 | S. cerevisiae deletion strains, locus YOR184W, strain ser1, active compounds read low 1.06 | S. cerevisiae deletion strains, locus YOR265W, strain rbl2, active compounds read low 1.01 | S. cerevisiae deletion strains, locus YOR270C, strain vph1, active compounds read low 1.01 | S. cerevisiae deletion strains, locus YOR290C, strain snf2, active compounds read low 0.993 | S. cerevisiae deletion strains, locus YOR316C, strain cot1, active compounds read low 1.02 | S. cerevisiae deletion strains, locus YPL051W, strain arl3, active compounds read low 0.989 | S. cerevisiae deletion strains, locus YPL055C, strain LGE1, active compounds read low 0.952 and 1.01 | S. cerevisiae deletion strains, locus YPL078C, strain atp4, active compounds read low 0.983 | S. cerevisiae deletion strains, locus YPL106C, strain sse1, active compounds read low 1.02 | S. cerevisiae deletion strains, locus YPL240C, strain hsp82, active compounds read low 0.991 | S. cerevisiae deletion strains, locus YPL241C, strain CIN2, active compounds read low 1.02 and 1 | S. cerevisiae deletion strains, locus YPR119W, strain clb2, active compounds read low 1 | S. cerevisiae deletion strains, locus YPR141C, strain kar3, active compounds read low 1.01 | S. cerevisiae deletion strains, locus YPR163C, strain tif3, active compounds read low 1.01 | S. cerevisiae deletion strains, locus YPR167C, strain met16, active compounds read low 1.01 | S. cerevisiae deletion strains, strain wtn01, active compounds read low 0.982 | S. cerevisiae strains, strain wild type, active compounds read low 1.03
